Measured values published in PubChem BioAssay (NCATS).
Results filed as inconclusive are left out. A call without a number means that no potency is given here. Calls of active or inactive are those of the source. The call rests on the fitted dose curve; in most records, active means well fitted inhibition curve with a large enough effect; inconclusive means small, poorly fitted or top-dose-only effect; inactive means flat fitted curve, though single readings scatter.

Each molecule was assayed against Aldehyde dehydrogenase, mitochondrial (Homo sapiens) (UniProt P05091) (assay: qHTS for Inhibitors of the Aldehyde Dehydrogenase Family (ALDH2) Primary screen (AID 2061308; further: nearly all actives have a fitted effect of over 55% in size)). Conditions: ALDH2 enzyme inhibition qHTS, 1536-well; series mostly up to 56 µM.
With `C=CCc1cccc(CNc2ccc(S(=O)(=O)Nc3nccs3)cc2)c1O` the Potency was “inactive”. In the case of `Cc1cc2c(s1)c1cnn(Cc3ccc(C)c(F)c3F)c(=O)c1n2C`, the Potency is reported as “inactive”. In the case of `COc1ccc(CC(=O)Nc2nc(-c3ccc4c(c3)CCN4C(=O)c3ccccc3C)c(C)s2)cc1`, the Potency is reported as “inactive”. For `Cc1cnc(-c2ccccc2C(C)C)nc1NCc1ccc(-c2ccnc(C(F)(F)F)c2)cc1`, the Potency was “inactive”. For `Cc1cc(NS(=O)(=O)c2ccc(NC(=O)Cc3ccc(Cl)c(C(F)(F)F)c3)cc2)no1`, the Potency was “inactive”. With `O=P(c1ccccc1)(c1ccccc1)c1cnc2ccccn12` the Potency was “inactive”. `C#CCCC(=O)Nc1sc2c(c1-c1nc3ccccc3s1)CCN(C(C)C)C2` was tested, and the Potency was “inactive”. With `Fc1ccc(CNc2nc(-c3ccccc3C(F)(F)F)nc3ccccc23)cc1` the Potency was “inactive”. For `CSc1ccccc1-c1ccc(Nc2nc(-c3ccncc3)nc3ccccc23)cc1F`, the Potency was “inactive”. `CCOc1ccc(CCNC(=O)c2cc3sccc3n2Cc2ccccc2)c(F)c1OCC` was tested, and the Potency was “inactive”. In the case of `CC(=O)c1ccc(N2CCN(S(=O)(=O)c3ccc4c(c3)CCCN4C(C)=O)CC2)cc1`, the Potency is reported as “inactive”. For `Cc1cccc(CNc2ccnc(-c3ccc(F)cc3F)n2)c1`, the Potency was “inactive”. `O=C(NC(c1ccco1)c1cc(Cl)c2cccnc2c1O)c1ccc(F)c(F)c1` (configuration not stated) was tested, and the Potency was “inactive”. For `CC(=O)Nc1ccc(S(=O)(=O)Nc2nccs2)cc1`, the Potency was “inactive”. `CC(=O)Nc1sc2c(c1-c1nc3ccccc3s1)CCN(C)C2` was tested, and the Potency was “inactive”. `COc1ccc(NC(=O)C(OC(=O)CNC(=O)c2ccccc2)c2ccccc2)cc1Cl` (configuration not stated) was tested, and the Potency was “inactive”. With `Cn1c2ccsc2c2ncn(Cc3ccccc3F)c(=O)c21` the Potency was “inactive”.
